# Experiment: High-throughput drug toxicity screening in the BPDCN cell line Gen2.2 (AID 1224824)
# Conditions: Gen2.2 BPDCN cells; at 45.8 µM (top of the series) unless noted
# Source text: Blastic plasmacytoid dendritic cell neoplasm (BPDCN) is a rare, aggressive and largely incurable hematologic malignancy originating from plasmacytoid dendritic cells (pDCs). Although an initial response to chemotherapy is common, BPDCN prognosis is extremely poor and most patients relapse with drug-resistant disease leading to a median overall survival of ~1 year after diagnosis. To explore novel potential therapeutic strategies in BPDCN, we performed a high-throughput drug toxicity screening in BPDCN cell liens, using of a library of 1,912 small molecules, enriched for compounds that are either approved or in early stages of development for cancer therapy.
# A total of 500 exponentially growing Gen2.2 cells were seeded per well in 5 uL of media (RPMI + Glutamine, without phenol red plus10% FBS and 1X Pen/Strep) into 1536-well solid white high base tissue culture treated Greiner One Bio Plates (789173-F), using a multidrop combi dispenser and a small sterile cassette. Compounds and controls totaling 23nL per well (negative control DMSO and positive control 9.2 uM Bortezomib-final) were immediately added to the plates using a 1536 head pin tool from Kalypsys. The plates were then covered with stainless steel gasket lids from Kalypsys and incubated for 48 hours at 37C under 95% relative humidity with 5% CO2. After 48 hours, the plates were removed and allowed to reach room temperature before 3 uL of Cell Titer Glo reagent (Promega) were added using an Aurora Flying Reagent Dispenser Bioraptor. The plates were then spun at 1000 rpms to remove bubbles and incubated for 15 minutes at room temperature before reading on a ViewLux using a luminescent filter with a 10 second exposure. The relative luciferase units were used to calculated percent activity using DMSO as 100% and Bortezomib as 0%.
row,SMILES,"cell viability, % of control (lower = more cytotoxic)"
1,O=C(O)[C@H]1O[C@H](Oc2cc3oc(-c4ccccc4)cc(=O)c3c(O)c2O)[C@H](O)[C@@H](O)[C@H]1O,46.5%
2,Cc1c(NC(=O)c2ccc(C(C)(C)C)cc2)cccc1-c1cn(C)c(=O)c(Nc2ccc(C(=O)N3CCOCC3)cc2)n1,29.7%
3,CC(C)(C)OC(=O)N[C@H]1CCCCCC=C[C@@H]2C[C@@]2(C(=O)NS(=O)(=O)C2CC2)NC(=O)[C@@H]2C[C@@H](OC(=O)N3Cc4cccc(F)c4C3)CN2C1=O,46.5%
4,O=c1cc(-c2ccccc2)oc2cc(O)cc(O)c12,45.9%
5,CC(C)=CC[C@@H](O)C1=CC(=O)c2c(O)ccc(O)c2C1=O,5.88%
6,CC=CCC=CCCC(=O)[C@H]1O[C@@H]1C(N)=O,7.55%
7,CN(C)C1CCN(C(=O)c2ccc(NC(=O)Nc3nc(N4CCOCC4)nc(N4CCOCC4)n3)cc2)CC1,6.71%
8,CC(=O)Nc1ccc([C@H](C)C(=O)Nc2ncc(C(C)C)s2)cc1,7.33%
9,O=c1c(-c2ccc(O)cc2)coc2cc(O)ccc12,119%
10,COc1cc(O)c2c(c1)C(=O)c1cc(C)cc(O)c1C2=O,154% [at 23.2 µM]
11,NC(=O)c1ccc2nc(-c3ccc(Oc4ccc(Cl)cc4)cc3)[nH]c2c1,59.5%
12,Cn1cc(C=C2C(=O)Nc3cccnc32)c2ccccc21,111%
13,O=C(O)c1cc(O)c2c(c1)C(=O)c1cccc(O)c1C2=O,168% [at 92.2 µM]
14,COc1ccc2cccc(CCNC(C)=O)c2c1,206%
15,O=c1cc(-c2cccc3c2Sc2ccccc2S3)oc(N2CCOCC2)c1,22.3%
16,Cc1[nH]c(C=C2C(=O)Nc3ccc(S(=O)(=O)Cc4c(Cl)cccc4Cl)cc32)c(C)c1C(=O)N1CCC[C@H]1CN1CCCC1,6.62%
17,NC(=O)c1cnc(-c2ccc(C3(N)CCC3)cc2)c(-c2ccccc2)c1,80.1%
18,CC(=O)O[C@]1(C(C)=O)CC[C@@H]2[C@@H]3C[C@H](C)C4=CC(=O)CC[C@]4(C)[C@H]3CC[C@@]21C,75.1%
19,COc1ccc(C2Sc3ccccc3N(CCN(C)C)C(=O)C2OC(C)=O)cc1 (stereo not given),150%
20,C[C@]12CC[C@@H]3c4ccc(O)cc4C[C@@H](CCCCCCCCCS(=O)CCCC(F)(F)C(F)(F)F)[C@H]3[C@H]1CC[C@H]2O (stereo not given in full),105%

row,SMILES,"cell viability, % of control (lower = more cytotoxic)"
1,NS(=O)(=O)c1ccc(NC2=CC(=O)c3ccccc3C2=O)cc1,162%
2,COc1cc(Nc2ncc(F)c(Nc3ccc4c(n3)NC(=O)C(C)(C)O4)n2)cc(OC)c1OC,53.6%
3,O=C(O)C=Cc1ccc(O)c(O)c1,21.3%
4,COc1cc(NC(=O)c2ccc(-c3ccc(Cl)cc3)o2)cc(OC)c1,9.04%
5,CO[C@H]1C=CO[C@@]2(C)Oc3c(C)c(O)c4c(O)c(c5c(c4c3C2=O)NC2(CCN(CC(C)C)CC2)N=5)=NC(=O)C(C)=CC=C[C@H](C)[C@H](O)[C@@H](C)[C@@H](O)[C@@H](C)[C@H](OC(C)=O)[C@H]1C,106%
6,NC(=O)c1cccc(-c2cc(Nc3ccc(OC(F)(F)F)cc3)ncn2)c1,370%
7,C[N+]1(C)[C@@H]2CC(OC(=O)[C@H](CO)c3ccccc3)C[C@H]1[C@H]1O[C@@H]12 (stereo not given in full),112%
8,CC(C)(C)NC(=O)Nc1cccc(Nc2ncc(F)c(NC(C)(C)CO)n2)c1,235%
9,CC(C)OC(=O)CCCC=CC[C@@H]1[C@H](C=C[C@@H](O)COc2cccc(C(F)(F)F)c2)[C@H](O)C[C@@H]1O,286%
10,Cn1c(N2CCCCS2(=O)=O)nc(C(=O)NCc2ccc(F)cc2)c(O)c1=O,60.2%
11,CCC(=O)O[C@]1(C(=O)CO)CC[C@H]2[C@@H]3CCC4=CC(=O)CC[C@]4(C)[C@@H]3CC[C@@]21C,84.6%
12,O=C(NC1CCOCC1)c1ccc(-c2cc(-c3cn[nH]c3-c3ccccn3)ccn2)cc1,724%
13,CC(C)(C(=O)NCC(F)(F)C(F)(F)F)C(=O)N[C@@H]1C(=O)Nc2ccccc2-c2ccccc21,71.1%
14,CCOC(CN1C(=O)[C@](CC(=O)Nc2ccc(C)cc2)(NC(=O)Nc2ccc(C)cc2)c2ccccc21)OCC,45.2%
15,Cc1ccc(C(C)(O)c2nc3ccccc3s2)c(C)c1 (stereo not given),129%
16,CC(C)(C)COc1ccc(-n2cc(C(=O)O)cn2)cc1C#N,112%
17,CN(C)Cc1cccc(N=C(c2ccccc2)c2c(O)[nH]c3cc(C(=O)N(C)C)ccc23)c1,6.16%
18,CO[C@H]1C(=O)[C@]2(C)[C@@H](OC)C[C@H]3OC[C@@]3(OC(C)=O)[C@H]2[C@H](OC(=O)c2ccccc2)[C@]2(O)C[C@H](OC(=O)[C@H](O)[C@@H](NC(=O)OC(C)(C)C)c3ccccc3)C(C)=C1C2(C)C,28.9%
19,CC(C)(C)Cn1c(N)nc2ccc(-c3[nH]c(C(C)(C)C)nc3-c3ccc(F)cc3)nc21,207%
20,O=C(NOCC(O)CO)c1cc(Br)c(F)c(F)c1Nc1ccc(I)cc1F (stereo not given),1.76%
